From PubChem BioAssay (NCI)
Compounds without any hit were thinned out: in the full panel of roughly 83,000, 20% have a hit.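 Method: cells in 96-well plates; compound added at one concentration; 48 h incubation; percent growth measured; values under 10 scored active.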 Calls of active or inactive are those of the source.

Assays:
Test in all cases: NCI-60 one-dose screen, 48 h (100 = growth as untreated, 0 = no growth, -100 = all killed)
Settings in all cases: 10 µM unless noted
NCI-H23 lung = tested on: NCI-H23 lung
NCI-H226 lung = tested on: NCI-H226 lung
NCI-H322M lung = tested on: NCI-H322M lung
HOP-62 NSCLC = tested on: HOP-62 NSCLC
NCI-H460 lung = tested on: NCI-H460 lung
HOP-92 NSCLC = tested on: HOP-92 NSCLC
NCI-H522 lung = tested on: NCI-H522 lung
A549/ATCC NSCLC = tested on: A549/ATCC NSCLC
786-0 renal = tested on: 786-0 renal
COLO 205 colon = tested on: COLO 205 colon

Measured: growth

CC(=O)C1=C(C)NC(NNc2ccccc2)=NC1c1ccc([N+](=O)[O-])cc1 (stereo not given)
inactive: NCI-H23 lung 95.3% | NCI-H226 lung 96.7% | NCI-H322M lung 84.6% | HOP-62 NSCLC 113% | NCI-H460 lung 99.9% | HOP-92 NSCLC 99.7% | NCI-H522 lung 76.9% | A549/ATCC NSCLC 88.1% | 786-0 renal 97.8% | COLO 205 colon 106%

COc1ccc2c(c1)c(-c1nn3cc(-c4ccncc4)nc3s1)cn2C
inactive: NCI-H23 lung 88.7% | NCI-H226 lung 88.6% | NCI-H322M lung 85.4% | HOP-62 NSCLC 67% | NCI-H460 lung 53.1% | HOP-92 NSCLC 11.6% | NCI-H522 lung 68.9% | A549/ATCC NSCLC 98.7% | 786-0 renal 93% | COLO 205 colon 81.5%

Oc1[nH]c2ccc(Cl)cc2c1N=Nc1nc(N=Nc2c(O)[nH]c3ccc(Cl)cc23)nc(N2CCCCC2)n1
inactive: NCI-H23 lung 27.3% | NCI-H226 lung 63.4% | NCI-H322M lung 59.4% | HOP-62 NSCLC 94% | NCI-H460 lung 78% | HOP-92 NSCLC 125% | NCI-H522 lung 45.2% | A549/ATCC NSCLC 60.4% | 786-0 renal 66% | COLO 205 colon 66.6%

NS(=O)(=O)c1ccc(CCn2c(-c3ccc(C(=O)O)cc3)nc(-c3ccccc3)c2-c2ccccc2)cc1
inactive: NCI-H23 lung 98.4% | NCI-H226 lung 98.3% | NCI-H322M lung 97% | HOP-62 NSCLC 104% | NCI-H460 lung 107% | HOP-92 NSCLC 94.6% | NCI-H522 lung 96.8% | A549/ATCC NSCLC 105% | 786-0 renal 103% | COLO 205 colon 112%

CN1CCN(c2ccc(Nc3nc(NCCCNS(=O)(=O)c4cccc(F)c4)c4sccc4n3)cc2)CC1
inactive: NCI-H23 lung 84% | NCI-H226 lung 112% | NCI-H322M lung 68% | HOP-62 NSCLC 96.6% | NCI-H460 lung 19.9% | HOP-92 NSCLC 58.7% | A549/ATCC NSCLC 44.8% | COLO 205 colon 27.1%
active: NCI-H522 lung -1.42% | 786-0 renal -24.1%

C[C@@H]1OCC2(CCN(c3cnc(C(=O)Nc4cc(F)cc5cccnc45)cn3)CC2)[C@@H]1N
active: COLO 205 colon 9.27%
inactive: NCI-H23 lung 82.2% | NCI-H226 lung 78.6% | NCI-H322M lung 85.3% | HOP-62 NSCLC 83.8% | NCI-H460 lung 93.5% | HOP-92 NSCLC 45.7% | NCI-H522 lung 34.8% | A549/ATCC NSCLC 82.2% | 786-0 renal 71.3%

Cc1ccc(/C(N)=N/C(N)=N/c2nc3ccccc3s2)cc1
inactive: NCI-H23 lung 48.9% | NCI-H226 lung 63.2% | NCI-H322M lung 91.3% | NCI-H460 lung 75.7% | HOP-92 NSCLC 122% | NCI-H522 lung 100% | A549/ATCC NSCLC 19.6% | 786-0 renal 109% | COLO 205 colon 120%
active: HOP-62 NSCLC -42.4%

COC(=O)c1ccc(NC2=C(Cl)C(=O)c3nc(C)ccc3C2=O)cc1
inactive: NCI-H23 lung 54.8% | NCI-H226 lung 81.3% | NCI-H322M lung 101% | HOP-62 NSCLC 96.8% | NCI-H460 lung 92.3% | HOP-92 NSCLC 142% | NCI-H522 lung 59.6% | A549/ATCC NSCLC 94.1% | 786-0 renal 85.7% | COLO 205 colon 111%

O=C1C(SCc2ccccc2)=C(Cl)CN1c1ccccc1
inactive: NCI-H23 lung 95.6% | NCI-H226 lung 101% | NCI-H322M lung 97.3% | HOP-62 NSCLC 104% | NCI-H460 lung 102% | HOP-92 NSCLC 94.5% | A549/ATCC NSCLC 106% | 786-0 renal 104% | COLO 205 colon 130%
active: NCI-H522 lung -48.8%

CC(Nc1c(C#N)cnc2ccc(-c3cncc(O)c3)cc12)c1ccccc1 (stereo not given)
active: NCI-H23 lung 1.12% | NCI-H226 lung 2.59% | NCI-H322M lung -36.8% | HOP-62 NSCLC 5.27% | NCI-H460 lung 0.377% | HOP-92 NSCLC -3.64% | NCI-H522 lung -43.4% | 786-0 renal -1.52%
inactive: A549/ATCC NSCLC 15.9% | COLO 205 colon 57.6%

COc1ccc(C(=O)c2c(N)c(C#N)cn2-c2ccc(Cl)cc2Cl)cc1
inactive: NCI-H23 lung 93.3% | NCI-H226 lung 97.2% | NCI-H322M lung 93.8% | HOP-62 NSCLC 99.7% | NCI-H460 lung 100% | HOP-92 NSCLC 101% | NCI-H522 lung 90.3% | A549/ATCC NSCLC 93.4% | 786-0 renal 103% | COLO 205 colon 109%

COc1cc2oc(-c3cccc(NC(=O)c4cccc([N+](=O)[O-])c4)c3)cc(=O)c2c(OC)c1OC
active: HOP-62 NSCLC -36.4% | HOP-92 NSCLC -0.118%
inactive: NCI-H23 lung 69% | NCI-H226 lung 62.8% | NCI-H322M lung 82.4% | NCI-H460 lung 51.2% | NCI-H522 lung 58.5% | A549/ATCC NSCLC 43.8% | 786-0 renal 65.6% | COLO 205 colon 85.8%

CCOP(=O)(OCC)OC[C@]12CCC(C)(C)CC1C1=CC[C@@H]3[C@@]4(C)CCCNC(C)(C)[C@@H]4CC[C@@]3(C)[C@]1(C)CC2 (stereo not given in full)
inactive: NCI-H23 lung 85.2% | NCI-H226 lung 89% | NCI-H322M lung 95.7% | HOP-62 NSCLC 101% | NCI-H460 lung 55.1% | HOP-92 NSCLC 64.8% | NCI-H522 lung 90.2% | A549/ATCC NSCLC 70.8% | 786-0 renal 69.4%
active: COLO 205 colon 3.12%

CN(C)c1ccc(/C=N/Nc2nc(N/N=C/c3ccc(N(C)C)cc3)nc(N3CCCCC3)n2)cc1
inactive: NCI-H23 lung 96.7% | NCI-H226 lung 102% | NCI-H322M lung 100% | HOP-62 NSCLC 81.8% | NCI-H460 lung 70.9% | HOP-92 NSCLC 84% | NCI-H522 lung 96.2% | A549/ATCC NSCLC 78.5% | 786-0 renal 88.2% | COLO 205 colon 83.5%

CCc1cc2c(cc1Cl)nc1c(=O)[nH]c(=O)nc-1n2CCOCC(C)(C)C
inactive: NCI-H23 lung 72.1% | NCI-H226 lung 41.2% | NCI-H322M lung 63.7% | HOP-62 NSCLC 104% | NCI-H460 lung 56.4% | HOP-92 NSCLC 110% | NCI-H522 lung 70.5% | A549/ATCC NSCLC 75.5% | 786-0 renal 81.1% | COLO 205 colon 58.2%

N#Cc1c(-c2cccs2)cc(-c2cnccn2)nc1SCC(=O)N/N=C/c1cccs1
inactive: NCI-H23 lung 56.6% | NCI-H226 lung 68.9% | NCI-H322M lung 73.1% | HOP-62 NSCLC 38.8% | NCI-H460 lung 20.8% | HOP-92 NSCLC 30.1% | NCI-H522 lung 73.1% | A549/ATCC NSCLC 19.4% | 786-0 renal 16.6% | COLO 205 colon 53.5%

O=C(CSc1nc2ccccc2c(=O)n1-c1ccccc1)N/N=C/c1ccc(Oc2ccc(Cl)cc2)cc1
inactive: NCI-H23 lung 39.1% | NCI-H226 lung 72.1% | NCI-H322M lung 84.5% | HOP-62 NSCLC 59.1% | NCI-H460 lung 32.1% | HOP-92 NSCLC 66.7% | NCI-H522 lung 49.6% | A549/ATCC NSCLC 41.7% | 786-0 renal 53.2% | COLO 205 colon 49.2%

Cc1ccc(-c2csc(N/N=C/c3cccs3)n2)cc1
inactive: NCI-H23 lung 79.4% | NCI-H226 lung 70.1% | NCI-H322M lung 97% | HOP-62 NSCLC 95.3% | NCI-H460 lung 99.4% | HOP-92 NSCLC 87.3% | NCI-H522 lung 73.3% | A549/ATCC NSCLC 84.2% | 786-0 renal 97.5% | COLO 205 colon 115%

Nn1c(=O)n(-c2cccc(C(F)(F)F)c2)c(=O)c2cc(-c3ccc(F)cc3F)ccc21
inactive: NCI-H226 lung 16.5% | 786-0 renal 45.7% | COLO 205 colon 65.2%
active: NCI-H23 lung -6.15% | NCI-H322M lung 5.15% | HOP-62 NSCLC 2.28% | NCI-H460 lung 6.49% | HOP-92 NSCLC -35.6% | NCI-H522 lung -2.03% | A549/ATCC NSCLC 5.13%

Nc1cc(C(=O)N/N=C\c2ccc(OC(F)F)c(OC3CCCC3)c2)nn1CC(O)c1ccccc1 (stereo not given)
inactive: NCI-H23 lung 95.7% | NCI-H226 lung 92.7% | NCI-H322M lung 103% | HOP-62 NSCLC 101% | NCI-H460 lung 105% | HOP-92 NSCLC 84.1% | NCI-H522 lung 88.9% | A549/ATCC NSCLC 95.3% | 786-0 renal 107% | COLO 205 colon 112%

Cc1[nH]c(C(=O)Nc2ccc(S(=O)(=O)N3CCCCC3)cc2OCCOCCOCCOCCOCCOCCOCCOCCOCCOc2cc(S(=O)(=O)N3CCCCC3)ccc2NC(=O)c2[nH]c(C)c3c2CCCCC3=O)c2c1C(=O)CCCC2
active: NCI-H226 lung -2.37% | NCI-H522 lung 0.322% | COLO 205 colon -30.3%
inactive: NCI-H23 lung 20.8% | NCI-H322M lung 34.1% | HOP-62 NSCLC 12.5% | NCI-H460 lung 35.6% | HOP-92 NSCLC 16.9% | A549/ATCC NSCLC 24.1% | 786-0 renal 40.2%

O=C(/C=C/c1cccc(C(F)(F)F)c1)Nc1cccc(C(F)(F)F)c1
active: HOP-92 NSCLC 7.77%
inactive: NCI-H23 lung 33.1% | NCI-H226 lung 64.2% | NCI-H322M lung 79.9% | HOP-62 NSCLC 58.4% | NCI-H460 lung 13.9% | NCI-H522 lung 33.8% | A549/ATCC NSCLC 39% | 786-0 renal 76.4% | COLO 205 colon 38.4%

CN1CCN(CCNc2nc(-c3cccc(NS(=O)(=O)c4cccc5c(N(C)C)cccc45)c3)cs2)CC1
inactive: NCI-H23 lung 51.9% | NCI-H226 lung 66.3% | NCI-H322M lung 85.8% | HOP-62 NSCLC 82% | NCI-H460 lung 70.7% | HOP-92 NSCLC 39.7% | NCI-H522 lung 69.4% | A549/ATCC NSCLC 69.6% | 786-0 renal 60.8% | COLO 205 colon 85.6%

Cc1cc(=O)oc2cc(OCCCOc3ccc(/C=C/C(=O)Nc4ccc(Br)cc4)cc3)ccc12
active: NCI-H460 lung 9.24%
inactive: NCI-H23 lung 67.8% | NCI-H226 lung 77.4% | NCI-H322M lung 94.9% | HOP-62 NSCLC 85.2% | HOP-92 NSCLC 53.5% | NCI-H522 lung 80% | A549/ATCC NSCLC 92.2% | 786-0 renal 61.7% | COLO 205 colon 97.7%

CC(O)c1cccc(/C(N)=N/C(N)=N/c2nc3ccccc3s2)c1 (stereo not given)
inactive: NCI-H23 lung 91.6% | NCI-H226 lung 85.9% | NCI-H322M lung 97.4% | HOP-62 NSCLC 98.6% | NCI-H460 lung 85.4% | HOP-92 NSCLC 97.6% | NCI-H522 lung 96.9% | A549/ATCC NSCLC 82% | 786-0 renal 101% | COLO 205 colon 109%

Brc1ccc(-c2cc(-c3ccc4c(c3)OCCO4)n[nH]2)s1
inactive: NCI-H23 lung 40.6% | NCI-H226 lung 75.4% | NCI-H322M lung 42.7% | HOP-62 NSCLC 51.3% | NCI-H460 lung 14.3% | HOP-92 NSCLC 64.2% | NCI-H522 lung 20.9% | A549/ATCC NSCLC 33.3% | 786-0 renal 73.5% | COLO 205 colon 28.7%
